Test results reported in the supplement of paper PMC7669877.
± gives the uncertainty stated by the source.

Each compound was assayed on Candidatus Liberibacter solanacearum in potato hairy roots (assay: relative CLso titer (% of untreated control); higher = less inhibition of bacterial titer). Settings: 10 µM; 72 h.
Description: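 Primary screen of ~220 Spectrum collection (MicroSource) compounds at 10 µM (0.1% DMSO) on Candidatus Liberibacter solanacearum-infected potato hairy roots in multi-well plates (Gamborg B-5 medium, vacuum infiltrated, 21 °C, dark, 72 h). CLso titer was measured by qPCR of 16S rDNA normalised to potato RPL2 (2^-ddCq), pairwise-standardised against untreated controls, averaged over two biological replicates and expressed as % of untreated.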

Row | Compound | relative CLso titer [%]
1 | CN1CCN(CC(=O)N2c3ccccc3C(=O)Nc3cccnc32)CC1 | 56.9 ± 5.4
2 | C[C@]12CCC(=O)C=C1CC[C@@H]1[C@@H]2[C@@H](O)C[C@@]2(C)[C@H]1CC[C@]2(O)C(=O)CO | 94.9 ± 25
3 | C[C@]12CC[C@@H]3c4ccc(OC(=O)c5ccccc5)cc4CC[C@H]3[C@@H]1CC[C@@H]2O | 155 ± 66
4 | Oc1ncnc2[nH]ncc12 | 82.5 ± 30
5 | CC1(C)S[C@@H]2[C@H](NC(=O)C(C(=O)O)c3ccccc3)C(=O)N2[C@H]1C(=O)O (stereo not given in full) | 43.3 ± 14
6 | CC/C(=C(/CC)c1ccc(O)cc1)c1ccc(O)cc1 | 94.4 ± 41
7 | Cc1ccc(S(=O)(=O)NC(=O)NN2CCCCCC2)cc1 | 83.2 ± 12
8 | Oc1c(Cl)cc(Cl)cc1Sc1cc(Cl)cc(Cl)c1O | 55.8 ± 6.5
9 | CO[C@@]1(NC(=O)Cc2cccs2)C(=O)N2C(C(=O)O)=C(COC(N)=O)CS[C@@H]21 | 130 ± 27
10 | N=C(N)NC(=O)c1nc(Cl)c(N)nc1N | 54.7 ± 1.4
11 | CN(CCOc1ccc(CC2SC(=O)NC2=O)cc1)c1ccccn1 (stereo not given) | 87.5 ± 30
12 | Cn1c(=O)c2c(ncn2CC(O)CO)n(C)c1=O (stereo not given) | 128 ± 10
13 | CC12CC3CC(C)(C1)CC(N)(C3)C2 | 63.3 ± 31
14 | O=C(O)c1cc(=O)c2c(OCC(O)COc3cccc4oc(C(=O)O)cc(=O)c34)cccc2o1 | 58 ± 9.1
15 | Cc1onc(-c2c(Cl)cccc2Cl)c1C(=O)N[C@@H]1C(=O)N2[C@@H]1SC(C)(C)[C@@H]2C(=O)O | 145 ± 34
16 | Cc1ccc(C(=O)Nc2ccc(S(=O)(=O)O)c3cc(S(=O)(=O)O)cc(S(=O)(=O)O)c23)cc1NC(=O)c1cccc(NC(=O)Nc2cccc(C(=O)Nc3cc(C(=O)Nc4ccc(S(=O)(=O)O)c5cc(S(=O)(=O)O)cc(S(=O)(=O)O)c45)ccc3C)c2)c1 | 141 ± 37
17 | O=C(O)Cc1ccccc1Nc1c(Cl)cccc1Cl | 151 ± 55
18 | NS(=O)(=O)c1cc2c(cc1Cl)N=CNS2(=O)=O | 31 ± 2.7
19 | CC(=O)OCC(=O)[C@@]1(O)[C@H](C)C[C@H]2[C@@H]3CCC4=CC(=O)C=C[C@]4(C)[C@@]3(F)[C@@H](O)C[C@@]21C | 101 ± 39
20 | CCCCNc1cc(C(=O)O)cc(S(N)(=O)=O)c1Oc1ccccc1 | 105 ± 14

Row | Compound | relative CLso titer [%]
21 | CO/N=C(\C(=O)N[C@@H]1C(=O)N2C(C(=O)O)=C(COC(N)=O)CS[C@H]12)c1ccco1 | 149 ± 29
22 | CCN(CC)C(=O)N1CCN(C)CC1 | 106 ± 9.8
23 | Clc1ccc(COC(Cn2ccnc2)c2ccc(Cl)cc2Cl)cc1 (stereo not given) | 101 ± 35
24 | CN(C)CCC=C1c2ccccc2CCc2ccccc21 | 49 ± 2.5
25 | C[C@]12CC[C@@H]3c4ccc(O)cc4CC[C@H]3[C@@H]1CC[C@@H]2OC(=O)CCC1CCCC1 | 150 ± 44
26 | C/C=C(/C(=C/C)c1ccc(O)cc1)c1ccc(O)cc1 | 108 ± 17
27 | CCN(CC)C(=O)[C@@]1(c2ccccc2)C[C@H]1CN | 48.9 ± 6
28 | COc1cnc(NS(=O)(=O)c2ccc(N)cc2)nc1 | 119 ± 37
29 | NCCCC[C@H](N[C@@H](CCc1ccccc1)C(=O)O)C(=O)N1CCC[C@H]1C(=O)O | 105 ± 33
30 | Cc1onc(-c2ccccc2Cl)c1C(=O)N[C@@H]1C(=O)N2[C@@H]1SC(C)(C)[C@@H]2C(=O)O | 46.2 ± 1.5
31 | CN(C)[C@@H]1C(O)=C(C(N)=O)C(=O)[C@@]2(O)C(O)=C3C(=O)c4c(O)ccc(Cl)c4[C@@](C)(O)[C@H]3C[C@@H]12 | 35.8 ± 4.5
32 | C[C@@H]1C[C@H]2[C@@H]3CCC4=CC(=O)C=C[C@]4(C)[C@@]3(F)[C@@H](O)C[C@]2(C)[C@@]1(O)C(=O)CO | 196 ± 16
33 | C[n+]1cc2c3c(ccc2c2ccc4cc5c(cc4c21)OCO5)OCO3 | 86.7 ± 34
34 | NC(=O)N1c2ccccc2C=Cc2ccccc21 | 58.7 ± 10
35 | Cc1cc(O)cc(C)c1Cl | 30.8 ± 2.8
36 | CNC(=C[N+](=O)[O-])NCCSCc1ccc(CN(C)C)o1 | 109 ± 2.3
37 | C[C@H]1O[C@@H](O[C@H]2[C@@H](O)C[C@H](O[C@H]3[C@@H](O)C[C@H](O[C@H]4CC[C@@]5(C)[C@H](CC[C@@H]6[C@@H]5CC[C@]5(C)[C@@H](C7=CC(=O)OC7)CC[C@]65O)C4)O[C@@H]3C)O[C@@H]2C)C[C@H](O)[C@@H]1O | 231 ± 140
38 | C[C@@H](O[C@H]1OCCN(Cc2n[nH]c(=O)[nH]2)[C@H]1c1ccc(F)cc1)c1cc(C(F)(F)F)cc(C(F)(F)F)c1 | 117 ± 51
39 | CN(C)CC[C@@H](c1ccc(Cl)cc1)c1ccccn1 | 48.1 ± 3.8
40 | CCC1(C)CC(=O)NC1=O (stereo not given) | 119.65 ± 0.011
